The values that follow come from PubChem BioAssay AID1345085 (National Center for Advancing Translational Sciences (NCATS), 2018).

Results filed as inconclusive are left out. Entries that show only a call come without a potency. Activity calls are given as the source filed them. The call rests on the fitted dose curve; in most records, active means well fitted cell-killing curve with a large enough effect; inconclusive means small, poorly fitted or top-dose-only effect, or effect the other way; inactive means no such curve, though single readings can be large or run the other way.
Potency means the concentration at half of the fitted maximal effect.

In the assay the test system is CASKI. Briefly: Confirmatory qHTS for gynecologic anti-cancer compounds from libraries of approved drugs and bioactive compounds. Further: nearly all actives have a fitted effect of over 55% in size. Conditions: gynecologic cancer cell panel viability, ATPlite luminescence, 48 h; series mostly up to 57.6 µM. The gist of the method:
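1,000 cells/well; 16 h pre-incubation 37 C, 5% CO2; pin-transferred cpd in DMSO, 11 conc (1:3), 57.5 uM–0.977 nM; 48 h; ATPlite, 15 min RT; luminescence → IC50.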
(In general: Quantitative high-throughput screening tests each substance at several concentrations.)
As for `CCOc1ccccc1-n1c(C(C)N2CCN(C(=O)COc3ccc(Cl)cc3)CC2)nc2ccccc2c1=O` (centres undefined), the Potency result is “inactive”.

Take `Cc1sc2c(c1C)C(c1ccc(Cl)cc1)=NC(CC(=O)OC(C)(C)C)c1nnc(C)n1-2` (centres undefined): the Potency was 7.69 µM (active).

`C=C(C)[C@H]1Cc2c(ccc3c2O[C@@H]2COc4cc(OC)c(OC)cc4[C@@H]2C3=O)O1`: the Potency was 0.109 µM (active).

With `C/C=C(/C)C(=O)O[C@H]1C(C)=C2[C@H]([C@@H]1OC(=O)CCCCCCC)[C@@](C)(OC(C)=O)C[C@H](OC(=O)CCC)[C@@]1(O)[C@H]2OC(=O)[C@@]1(C)O`, the Potency was 34.3 µM (active).

`C[C@]12CC[C@H]3[C@@H](CCC4=CC(=O)CC[C@@H]43)[C@@H]1CC[C@@H]2OC(=O)CCc1ccccc1`: the Potency result was “inactive”.

For `O=C(O)Cc1ccccc1`, the Potency result was “inactive”.

For `CCN1CCN(C(=O)Cc2ccc(Nc3ncc(F)c(Nc4ccc(C(=O)Nc5ccccc5Cl)cc4)n3)cc2)CC1`, the Potency entry is “inactive”.

For the compound `CCC(=O)O[C@H]1CC[C@H]2[C@@H]3CCC4=CC(=O)CC[C@]4(C)[C@H]3CC[C@]12C`, the Potency entry is “inactive”.

`C[C@H]1CCC/C=C/C2C[C@H](O)C[C@H]2[C@H](O)/C=C/C(=O)O1` (some centres undefined): the Potency is 0.611 µM (active).
